# Active and inactive are the calls of the source. The rule behind the calls is not given here.
# Columns and labels:
# [1] = inhibitors of polyQ protein aggregation (AID 1604); details: polyglutamine-induced protein aggregation inhibition assay; stronger effect = higher value; tested at 2.5 µM
# [2] = enhancers of glutamate uptake in motor neurons, MN-1 cell line (AID 1612); details: MN-1 motor neuron cells, stronger effect = higher value;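 note: tested at 1 µM final; 0% = mean of DMSO vehicle wells on each plate; positive means more glutamate uptake than control and negative means less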
# [3] = reducers of polyQ inclusions in PC12 cells, cell-based, NGF-treated PC12, GFPQ80 (AID 1614); details: PC12 NGF-treated GFP-polyQ80 inclusion reduction;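 note: lower means fewer inclusions and 0 means no inclusions at all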
# [4] = suppressors of polyglutamine aggregation in yeast, 75Q-TubH (AID 1616); details: S. cerevisiae 75Q-TubH polyglutamine aggregation suppression; stronger effect = higher value
# [5] = inhibitors of Cryptococcus chitosan production, flow cytometry, Cibacron Brilliant Red staining (AID 1347148); details: Cryptococcus neoformans chitosan, stronger effect = lower value; at 10 µM unless noted;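 note: compound exposure lasted three days at 37 degrees C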
structure (smiles),measurement,setting,value
CN1CCC[C@H]1c1cccnc1,inhibition of aggregation,[1],47.1%
same,glutamate uptake change,[2],15.4%
same,inclusion score,[3],2
same,aggregation suppression score,[4],1.26
O=C1C(c2c(O)[nH]c3ccccc23)=Nc2ccccc21,fold fluorescence,[5],3.17 [at 190.6 µM] (inactive)
O=c1[nH]c2ccccc2c2ccccc12,fold fluorescence,[5],3.09 [at 256.1 µM] (inactive)
CN1C2CCC1CC(OC(c1ccccc1)c1ccccc1)C2 (stereo not drawn),inhibition of aggregation,[1],62%
same,glutamate uptake change,[2],-4.45%
same,aggregation suppression score,[4],1.04
CN(C)CC/C=C1/c2ccccc2COc2ccccc21,inhibition of aggregation,[1],92.3%
same,glutamate uptake change,[2],2.11%
same,inclusion score,[3],2
same,aggregation suppression score,[4],1.19

# — PubChem BioAssay
